Here are results for 35 compounds from PubChem BioAssay (NCATS).

A short description of experiment [1]: qHTS for Inhibitors of Plasmodium falciparum (DD2) proliferation (AID 504314).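 Note: parasite DNA measured by SYBR Green fluorescence after red cell lysis; plate controls were DMSO vehicle for no effect and artemisinin wells for full effect.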 Put shortly: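 Erythrocytes infected with P. falciparum Dd2 (0.3% parasitemia, 2.5% hematocrit) exposed to compound 72 h at 37C, 5% CO2. Parasite DNA quantified by SYBR Green fluorescence after saponin/Triton lysis overnight; normalized to 0.29 uM artemisinin and DMSO.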
(In general: In qHTS, concentration-response curves come from the screen itself.)

Experiment [2] can be described thus: qHTS for Inhibitors of Plasmodium falciparum (GB4) proliferation (AID 504315).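 Note: 0% = DMSO vehicle and -100% = 0.29 µM artemisinin control; nearly all actives have a fitted effect of over 50% in size.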 Put shortly:
(§1)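 Erythrocytes infected with P. falciparum line (0.3% parasitemia, 2.5% hematocrit final) incubated with compounds 72 h at 37 °C, 5% CO2; SYBR Green lysis buffer added, fluorescence read next day. Normalized to 0.29 uM artemisinin and DMSO.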

A short description of experiment [3]: qHTS for Inhibitors of Plasmodium falciparum (7G8) proliferation (AID 504316). Note: nearly all actives have a fitted effect of over 65% in size. Note: potency is the fitted concentration of half-maximal effect. Put shortly:
as §1

The nature of experiment [4]: qHTS for Inhibitors of Plasmodium falciparum (HB3) proliferation (AID 504318).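 Note: 0% = DMSO vehicle and -100% = artemisinin control; nearly all actives have a fitted effect of over 60% in size.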 Put shortly: as §1
A short description of experiment [5]: qHTS for Inhibitors of Plasmodium falciparum (CP250) proliferation (AID 504320).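 Note: plate controls were DMSO vehicle for no effect and 0.29 µM artemisinin control for full effect.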 Put shortly: as §1
Experiment [6] has as its target Atrial natriuretic peptide receptor 1 (Homo sapiens) (UniProt P16066). Nature of the experiment: Natriuretic polypeptide receptor (hNpr1) antagonism - Pilot CMLD screen (AID 1347052; calls by dose curve;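 note: cGMP level read as GloSensor luciferase luminescence after agonist stimulation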; note: potency is the fitted concentration of half-maximal effect).

Results filed as inconclusive are left out. Values without a mark were called inactive. Calls of active or inactive are those of the source. Unless noted, calls come from the whole dose curve; as a rule, active = well fitted curve in the direction sought with a large enough effect; inconclusive = small, poorly fitted or top-dose-only effect, or another doubt; inactive = no such curve, though single readings can be large; an effect the other way counts as inactive or inconclusive.

Atrial natriuretic peptide receptor 1 (Homo sapiens), sequence (P16066 whole entry, looked up): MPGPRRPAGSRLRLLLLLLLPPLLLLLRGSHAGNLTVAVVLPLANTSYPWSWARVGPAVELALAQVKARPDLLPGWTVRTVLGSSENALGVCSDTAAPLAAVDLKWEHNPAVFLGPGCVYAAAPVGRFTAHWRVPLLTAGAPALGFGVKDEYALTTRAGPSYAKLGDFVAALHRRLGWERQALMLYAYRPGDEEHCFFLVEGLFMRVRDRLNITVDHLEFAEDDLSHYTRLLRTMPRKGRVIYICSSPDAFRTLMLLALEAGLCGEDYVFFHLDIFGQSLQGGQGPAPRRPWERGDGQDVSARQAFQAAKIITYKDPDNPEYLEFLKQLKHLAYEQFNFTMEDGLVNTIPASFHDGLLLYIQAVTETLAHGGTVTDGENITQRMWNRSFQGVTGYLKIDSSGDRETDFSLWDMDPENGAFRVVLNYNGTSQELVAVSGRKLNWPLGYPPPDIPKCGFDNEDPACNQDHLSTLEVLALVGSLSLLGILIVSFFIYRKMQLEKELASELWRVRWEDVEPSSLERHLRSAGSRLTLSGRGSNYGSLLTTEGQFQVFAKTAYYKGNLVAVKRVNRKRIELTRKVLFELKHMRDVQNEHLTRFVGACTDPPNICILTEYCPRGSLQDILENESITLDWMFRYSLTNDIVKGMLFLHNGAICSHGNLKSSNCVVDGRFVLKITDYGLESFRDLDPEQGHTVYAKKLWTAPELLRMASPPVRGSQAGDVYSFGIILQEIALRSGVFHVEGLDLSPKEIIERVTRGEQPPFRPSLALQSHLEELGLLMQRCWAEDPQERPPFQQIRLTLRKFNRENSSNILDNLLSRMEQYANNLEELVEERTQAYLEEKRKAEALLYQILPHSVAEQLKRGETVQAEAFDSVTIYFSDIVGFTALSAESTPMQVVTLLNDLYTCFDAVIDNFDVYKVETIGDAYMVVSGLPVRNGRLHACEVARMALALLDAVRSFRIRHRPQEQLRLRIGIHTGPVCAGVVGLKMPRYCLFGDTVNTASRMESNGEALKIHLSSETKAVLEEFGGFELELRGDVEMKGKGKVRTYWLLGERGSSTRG

With `C=CCOC(=O)N[C@H](C(C(=O)OC)=C(C)NCc1ccccc1)c1cccc(OC)c1`, the Potency result in experiment [1], in experiment [2], in experiment [3], in experiment [4], in experiment [5] and in experiment [6] was “inactive” in each case.

Regarding `COC(=O)C1=C(C(=O)OC)[C@@H]2Nc3ccccc3[C@@]23C[C@@H](C(=O)OC)N(C(=O)NCCBr)C3=N1`, the Potency result in experiment [1], in experiment [2], in experiment [4], in experiment [5] and in experiment [6] was “inactive” throughout. For the same compound, the Potency in experiment [3] is 1900 nM (active).

Turning to `COC(=O)CCCC1=CC2=C(c3ccccc3)C(=O)C(C)(OC(=O)C3CCCC3)C(=O)C2=CN1C1CCCCC1` (stereo not given), the Potency entry in experiment [1], in experiment [2], in experiment [3], in experiment [4], in experiment [5] and in experiment [6] was “inactive” throughout.

With `C=CCOC(=O)NC(CC(=Nc1ccc(OC)cc1)C(=O)OC)c1ccccc1` (stereo not given), the Potency result in experiment [1], in experiment [2], in experiment [3], in experiment [4], in experiment [5] and in experiment [6] was “inactive” throughout.

Take `COC(=O)C1=C(C(=O)OC)[C@@H]2N(C)c3ccccc3[C@@]23C[C@@H](C(=O)OC)N(C(=O)Nc2cccc(C#N)c2)C3=N1`: the Potency result in experiment [1], in experiment [2], in experiment [3], in experiment [4], in experiment [5] and in experiment [6] was “inactive” each time.

For the compound `C#CCN1C(=O)CC[C@@]23C1=NC(C(=O)OC)=C(C(=O)OC)[C@@H]2N(Cc1ccccc1)c1ccccc13`, the Potency result in experiment [1], in experiment [2], in experiment [3], in experiment [4], in experiment [5] and in experiment [6] was “inactive” each time.

For `CC(=O)OC[C@H]1O[C@H](C#Cc2ccccc2)C=C[C@@H]1OC(C)=O`, the Potency result in experiment [1], in experiment [2], in experiment [3], in experiment [4], in experiment [5] and in experiment [6] was “inactive” each time.

As for `COC(=O)C1=C(C)N(Cc2ccccc2)C(=S)NC1c1ccc(Br)cc1` (stereo not given), the Potency entry in experiment [1], in experiment [2], in experiment [3], in experiment [4], in experiment [5] and in experiment [6] was “inactive” throughout.

As to `COC(=O)CCCC1=CC2=CC(=O)C(C)(OC(=O)c3cccs3)C(=O)C2=CN1CCc1ccccn1` (stereo not given), the Potency entry in experiment [1], in experiment [2], in experiment [3], in experiment [4], in experiment [5] and in experiment [6] was “inactive” each time.

In the case of `COCCN1C(=O)NC(CCc2ccccc2)C(C(C)=O)=C1C` (stereo not given), the Potency result in experiment [1], in experiment [2], in experiment [3], in experiment [4], in experiment [5] and in experiment [6] was “inactive” each time.

`CCOC(=O)CN1C(=O)NC(c2ccc(Br)cc2)C(C(=O)OC)=C1C` (stereo not given): the Potency result in experiment [1], in experiment [2], in experiment [3], in experiment [4], in experiment [5] and in experiment [6] was “inactive” in each case.

Consider `CCOC(=O)CN1C(=O)[C@]2(OCCC=C[C@@H]2C)c2c(Br)cccc21`, for which the Potency result in experiment [1], in experiment [2], in experiment [3], in experiment [4], in experiment [5] and in experiment [6] was “inactive” throughout.

Consider `CCCCC1=CC2=C(c3ccco3)C(=O)C(C)(OC(=O)c3ccc(OC)cc3)C(=O)C2=CN1C(CO)CO` (stereo not given), for which the Potency entry in experiment [1], in experiment [2], in experiment [3], in experiment [4], in experiment [5] and in experiment [6] was “inactive” each time.

As for `O=C1[C@H]2[C@@H]3[C@@H](O)[C@H](O)CC(=NOCc4ccccc4)[C@@H]3CC[C@H]2C(=O)N1c1ccc(F)cc1F`, the Potency entry in experiment [1], in experiment [2], in experiment [3], in experiment [4], in experiment [5] and in experiment [6] was “inactive” throughout.

Turning to `C=CCCCN1C=C(C(C)=O)C(c2ccccc2)NC1=O` (stereo not given), the Potency result in experiment [1], in experiment [2], in experiment [3], in experiment [4], in experiment [5] and in experiment [6] was “inactive” each time.

On to `O[C@@H]1CO[C@@H](C=Cc2ccccc2)[C@H]1OCc1cccc(Br)c1`, for which the Potency entry in experiment [1], in experiment [2], in experiment [3], in experiment [4], in experiment [5] and in experiment [6] was “inactive” throughout.

Regarding `COC[C@@H](O)[C@H]1OCc2ccccc2[C@H]1C=Cc1ccccc1`, the Potency entry in experiment [1], in experiment [2], in experiment [3], in experiment [4], in experiment [5] and in experiment [6] was “inactive” in each case.

As for `C[C@H]1Cc2c(-c3ccccc3)nc3c(c2CO1)CN(S(=O)(=O)c1ccc(Cl)c2nonc12)CC3`, the Potency result in experiment [1], in experiment [2], in experiment [3], in experiment [4], in experiment [5] and in experiment [6] was “inactive” each time.

Regarding `COC(=O)CC=C1c2ccc(F)cc2[C@@H](OC)[C@@H]1C`, the Potency result in experiment [1], in experiment [2], in experiment [3], in experiment [4], in experiment [5] and in experiment [6] was “inactive” each time.

Consider `COC(=O)C1=C(C(=O)OC)[C@@H]2N(Cc3ccccc3)c3ccccc3[C@@]23C[C@@H](C(=O)OC)N(C(=O)c2cccs2)C3=N1`, for which the activity, negative = inhibition in experiment [1] is -0.326% [at 1.12 µM]. Besides, the Potency result in experiment [2], in experiment [3], in experiment [4], in experiment [5] and in experiment [6] was “inactive” each time.

Consider `COC(=O)C1=C(C)N(CC2CC2)C(=O)NC1c1ccccc1` (stereo not given), for which the Potency entry in experiment [1], in experiment [2], in experiment [3], in experiment [4], in experiment [5] and in experiment [6] was “inactive” in each case.

As to `O=C1CCC=C1C(O)c1ccccc1` (stereo not given), the Potency entry in experiment [1], in experiment [2], in experiment [3], in experiment [4], in experiment [5] and in experiment [6] was “inactive” in each case.

For the compound `COC(=O)C1=C(C)N(CC#C[Si](C)(C)C)C(=O)N(C(C)=O)C1c1ccccc1` (stereo not given), the Potency result in experiment [1], in experiment [2], in experiment [3], in experiment [4], in experiment [5] and in experiment [6] was “inactive” in each case.

As to `COc1cccc2c1C1(CCCCC1)CC2NC(=O)C(F)(F)F` (stereo not given), the Potency entry in experiment [1], in experiment [2], in experiment [3], in experiment [4], in experiment [5] and in experiment [6] was “inactive” in each case.

Consider `CC(C)CON=C1C[C@@H](O)[C@@H](O)[C@@H]2[C@H]3C(=O)N(C4CCCCC4)C(=O)[C@@H]3CC[C@@H]12`, for which the Potency entry in experiment [1], in experiment [2], in experiment [3], in experiment [4], in experiment [5] and in experiment [6] was “inactive” each time.

Take `C=C(C)CCN1C(=O)NC(c2ccccc2)C(C(C)=O)=C1C` (stereo not given): the Potency entry in experiment [1], in experiment [2], in experiment [3], in experiment [4], in experiment [5] and in experiment [6] was “inactive” throughout.

For the compound `CCN1C(=O)[C@@H]2[C@H]3[C@H](O)[C@H](O)CC(=NOC[C@@H](C)[C@H](OCc4ccccc4)C(C)C)[C@@H]3CC[C@H]2C1=O`, the Potency result in experiment [1], in experiment [2], in experiment [3], in experiment [4], in experiment [5] and in experiment [6] was “inactive” each time.

Turning to `CC(=O)C1=C(C)N(Cc2ccccc2)C(=O)NC1c1ccco1` (stereo not given), the Potency entry in experiment [1], in experiment [2], in experiment [3], in experiment [4], in experiment [5] and in experiment [6] was “inactive” each time.

Consider `COC(=O)CC1c2ccccc2C(Cc2ccc(OC)cc2)=C(C)N1C(=O)OC` (stereo not given), for which the Potency result in experiment [1], in experiment [2], in experiment [3], in experiment [4], in experiment [5] and in experiment [6] was “inactive” in each case.

On to `C=CCOC(=O)C1=C(C)N(CC)C(=O)NC1c1ccccc1` (stereo not given), for which the Potency result in experiment [1], in experiment [2], in experiment [3], in experiment [4], in experiment [5] and in experiment [6] was “inactive” throughout.

In the case of `CC1(OC(=O)C2CCCC2)C(=O)C=C2C=C(c3ccsc3)N(c3cccc(C#N)c3)C=C2C1=O` (stereo not given), the Potency entry in experiment [1], in experiment [2], in experiment [3], in experiment [4] and in experiment [5] was “inactive” throughout. The Potency in experiment [6] is 2660 nM (active).

Turning to `COC(=O)C1=C(C(=O)OC)[C@@H]2N(Cc3ccccc3)c3ccccc3[C@@]23C[C@@H](C(=O)OC)N(C(=O)Nc2ccccc2F)C3=N1`, the Potency entry in experiment [1], in experiment [2], in experiment [3], in experiment [4] and in experiment [5] was “inactive” throughout. Also, the Potency in experiment [6] was 3350 nM (active).

Take `CC(=O)C1=C(C)N(Cc2ccccc2)C(=O)NC1c1cccc(C(F)(F)F)c1` (stereo not given): the Potency result in experiment [1], in experiment [2], in experiment [3], in experiment [4], in experiment [5] and in experiment [6] was “inactive” each time.

Turning to `C=CCOC(=O)N[C@H](C(C(=O)OC)=C(C)NCc1ccccc1)c1ccc2c(c1)OCO2`, the Potency entry in experiment [1], in experiment [2], in experiment [3], in experiment [4], in experiment [5] and in experiment [6] was “inactive” in each case.

Take `OC[C@H]1O[C@H](C#Cc2ccccc2)C=C[C@H]1O`: the Potency entry in experiment [1], in experiment [2], in experiment [3], in experiment [4], in experiment [5] and in experiment [6] was “inactive” throughout.
